Screening results as filed in PubChem.
VACV mCherry inh: inhibitors of vaccinia virus infection (mCherry reporter signal) | Vaccinia virus mCherry reporter infection, fluorescence | Potency, µM (series often up to 36.5 µM), hits mostly inhibitors | actives 0.63% (n = 310,000); calls by dose curve; tested in A549 cells; also: nearly all actives have a fitted effect of over 35% in size
MARV entry inh: inhibitors of Marburg virus binding or cell entry; AID 540276; Marburg virus pseudotyped entry inhibition, cell reporter; actives 1.8% (n = 300,000); Potency, µM (titrated, usually from 37.8 µM), actives largely listed as inhibitors; calls by dose curve; tested in HEK293 cells
VACV Venus inh: vaccinia inhibition (Venus reporter); Vaccinia virus Venus reporter expression, fluorescence; Potency, µM (highest dose often 36.5 µM), most hits filed as inhibitors; actives 0.46% (n = 330,000); AID 720580; calls by dose curve; tested in A549 cells; also: nearly all actives have a fitted effect of over 30% in size
Sm TGR block: S. mansoni TGR enzyme inhibition. Potency, µM (doses to about 114 µM), most hits filed as inhibitors. purified TGR, DTNB reduction, TNB absorbance 405 nm. Q962Y6. actives 3% (n = 360,000); active = well fitted inhibition curve with a large enough effect; inconclusive = small, poorly fitted or top-dose-only effect; inactive = no such curve, though single readings can be large or run the other way; also: nearly all actives have a fitted effect of over 60% in size
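First, TGR (20 nM dispensed) and NADPH were mixed with compound. Second, a 15 min room-temperature incubation followed. Third, further NADPH and then DTNB were added to start the reaction. Finally, TNB absorbance was monitored kinetically.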
Lassa entry inh: Lassa virus entry inhibition | actives 1.2% (n = 300,000) | Potency, µM (titrated, usually from 37.9 µM), usual class: inhibitors | Lassa virus pseudotype entry inhibition, cell reporter | AID 540256; calls by dose curve; tested in HEK293 cells; also: nearly all actives have a fitted effect of over 50% in size
FMDV inh: blocks foot and mouth disease virus. FMDV antiviral cell-based qHTS. Potency, µM (titrated, usually from 57.9 µM), actives largely listed as inhibitors. actives 1.2% (n = 410,000); calls by dose curve; tested in HEK293T cells; also: read-out not given here; nearly all actives have a fitted effect of over 45% in size
Each line names hits and unclear results; the compound was inactive in the other large screens. Shown are actives, neighbours in structure and some others; about 5.4% of the full set was active somewhere.

CN1CCN(Cc2nc3ccccc3c(=O)n2Cc2nc(-c3ccc([N+](=O)[O-])cc3)cs2)CC1	VACV mCherry inh 10µM, MARV entry inh inconclusive, VACV Venus inh 10µM, Lassa entry inh inconclusive
CC(C)(C)OC(=O)N[C@@H](Cc1ccccc1)c1nnc(S(=O)(=O)Cc2cccc(F)c2)o1	MARV entry inh inconclusive, VACV Venus inh inconclusive, Sm TGR block 0.4µM, Lassa entry inh inconclusive, FMDV inh inconclusive (no result: VACV mCherry inh)
O=C(O)CCCCCCCCCCP(=O)(c1ccccc1)c1ccccc1	none
COc1cccc(CN2CCC(n3cc(C(=O)NC4CCCC4)nn3)CC2)c1O	none (no result: MARV entry inh, Sm TGR block, Lassa entry inh)
Cc1cnc(-n2ncc(C(=O)N(C)C3CCOC3)c2-c2cccs2)nc1-c1ccc(F)cc1 (centres undefined)	none (no result: MARV entry inh, Sm TGR block, Lassa entry inh)
COc1ccccc1Oc1ccc2c(c1)C(=O)N(c1cccc3ncccc13)C2=O	MARV entry inh inconclusive, FMDV inh 20µM
CCOc1ccc(NC(=O)Nc2cccc(C(=O)O)c2)cc1	MARV entry inh inconclusive, Lassa entry inh inconclusive, FMDV inh 1.58µM
COc1ccc(NC(=O)Nc2cccc3ccccc23)cc1OC	none (no result: VACV mCherry inh, MARV entry inh, VACV Venus inh, Lassa entry inh)
CC(=O)OCc1cnc(C)c2oc(=O)c(C(=O)Nc3cccc(F)c3)cc12	Lassa entry inh 0.794µM (no result: MARV entry inh)
O=C(OC1CCOC1=O)c1ccccc1C(=O)c1ccc(Cl)c([N+](=O)[O-])c1 (centres undefined)	Sm TGR block 25.1µM (no result: VACV mCherry inh, MARV entry inh, VACV Venus inh, Lassa entry inh)
CCN1C(=O)[C@@H]2[C@H]3[C@H](O)[C@H](O)CC(=NNC(=O)OCc4ccccc4)[C@@H]3CC[C@H]2C1=O	Lassa entry inh inconclusive (no result: VACV mCherry inh, VACV Venus inh, Sm TGR block, FMDV inh)
C/C(=N\Nc1nc(N2CCCCC2)nc(N2CCOCC2)n1)c1ccccc1O	MARV entry inh 1.8µM, Lassa entry inh 7.1µM, FMDV inh inconclusive
Cc1cccc(C(CC(=O)N2CCCCC2)c2ccccc2)c1O (centres undefined)	Sm TGR block 28µM
CCC1=NN2C(=N)/C(=C\c3ccc(SCc4ccco4)o3)C(=O)N=C2S1	Sm TGR block 50µM
CCCCC(=O)Nc1cccc(-c2nc3ccccc3s2)c1	MARV entry inh inconclusive, Lassa entry inh inconclusive
C=C1C(=O)C=C2CN(C(=O)c3ccccc3)[C@@](Cc3ccc(F)cc3)(C(=O)OC)[C@@H]12	VACV mCherry inh inconclusive, MARV entry inh inconclusive, VACV Venus inh 8.9µM, Sm TGR block 10µM, Lassa entry inh 21µM, FMDV inh 3.2µM
CC(=O)c1c(C)[nH]c(C(=O)COC(=O)c2ccc3c(=O)n4c(nc3c2)CCC4)c1C	FMDV inh 4.47µM
CN(c1ccccc1)S(=O)(=O)c1cccc(NC(=O)CSc2nnc(N)s2)c1	VACV mCherry inh inconclusive, MARV entry inh 18.4µM, Lassa entry inh inconclusive, FMDV inh inconclusive
O=C(Cn1cccn1)N1CCCC(N2CCN(c3cccc(C(F)(F)F)c3)CC2)C1 (centres undefined)	none
OC1CCCCC1/C=N/n1c2c(c3c1CCCC3)CCCC2 (centres undefined)	none (no result: VACV mCherry inh, VACV Venus inh, Sm TGR block, Lassa entry inh, FMDV inh)
Cc1cccc(NC(=O)CSc2nnc(N)s2)c1	none (no result: MARV entry inh)
CCCC(=O)NCC(c1cccs1)S(=O)(=O)c1ccc(C)cc1 (centres undefined)	none (no result: VACV mCherry inh, MARV entry inh, VACV Venus inh, Lassa entry inh)
CO/N=C(\c1nonc1N)N1CCN(c2ccc(Cl)cc2[N+](=O)[O-])CC1	MARV entry inh inconclusive, Lassa entry inh inconclusive, FMDV inh 35µM
O=C1/C(=C/c2cccnc2)SC(=S)N1Nc1ccccc1	Sm TGR block 2µM
Cn1c(/C=C/c2cccc(Br)c2)nc2ccccc2c1=O	MARV entry inh 10µM, VACV Venus inh inconclusive, Lassa entry inh inconclusive
Cc1ccc(CNC(=O)c2cnc(N3CCCCC3)c3ccccc23)cc1	none (no result: MARV entry inh)
NC(=O)c1ccc(NC(=O)COC(=O)CCC(=O)c2ccc(Cl)cc2)cc1	Sm TGR block 50µM (no result: VACV mCherry inh, MARV entry inh, VACV Venus inh, Lassa entry inh)
CC(C)[C@H](NC(=O)c1ccccc1)C(=O)OCC(=O)c1ccc2c(c1)NC(=O)CO2	Sm TGR block 35.5µM, Lassa entry inh inconclusive (no result: VACV mCherry inh, VACV Venus inh)
Cc1ccc(NC(=O)CSc2nn(-c3ccccc3)c(=S)s2)cc1S(=O)(=O)N(C)C	VACV mCherry inh inconclusive, MARV entry inh 7.3µM, VACV Venus inh inconclusive, Lassa entry inh inconclusive, FMDV inh inconclusive
COc1cc(NC(=O)CN(C)S(=O)(=O)c2ccc3[nH]c4c(c3c2)CCCC4)cc(OC)c1OC	FMDV inh inconclusive (no result: MARV entry inh)
COc1cccc(Cn2c(C)c(CNCc3ccccc3Cl)c(C(=O)O)c2C)c1	none
Cc1nnc(SCc2nc(-c3ccc(Cl)cc3)no2)n1-c1ccc(F)cc1	MARV entry inh inconclusive
C=CCOC(=O)N[C@@H](Cc1ccccc1)C(C(=O)OC)=C(C)NCc1ccccc1	none (no result: VACV mCherry inh, VACV Venus inh, Sm TGR block, Lassa entry inh, FMDV inh)
COc1ccccc1S(=O)(=O)Cc1ccc(C(=O)N2CCN(c3cccc(Cl)c3)CC2)o1	Lassa entry inh inconclusive, FMDV inh 17.8µM (no result: VACV mCherry inh, VACV Venus inh)
CCOc1ccc(-n2nc3ccc(NC(=O)Cc4ccccc4)cc3n2)cc1	FMDV inh 22.4µM (no result: MARV entry inh)
COC(=O)/C=C/c1cc(O)ccc1O	none (no result: MARV entry inh, Sm TGR block, Lassa entry inh)
Fc1ccc(Nc2ccnc(Nc3ccc(F)cc3)n2)cc1	VACV mCherry inh 10µM, VACV Venus inh 11µM
Cc1occc1-c1nnc(SCC(=O)c2ccccc2)n1CC1CCCO1 (centres undefined)	Sm TGR block 28.2µM
O=C1c2ccccc2S(=O)(=O)c2cc(C(=O)N3CCC(C(=O)N4CCCCC4)CC3)ccc21	VACV mCherry inh inconclusive, VACV Venus inh 1.4µM (no result: MARV entry inh, Sm TGR block, Lassa entry inh)
O=C(c1ccccc1)c1ccccc1N1C(=O)C=CC1=O	MARV entry inh inconclusive, Sm TGR block 0.562µM, Lassa entry inh inconclusive, FMDV inh inconclusive
COc1ccc(N2CCN(C(=O)CCS(=O)(=O)c3ccc(OC)cc3)CC2)cc1	none (no result: MARV entry inh, Lassa entry inh)
COc1ccc(/C=N/n2c(SC)nnc(C(C)(C)C)c2=O)c(OC)c1	Lassa entry inh 6.3µM (no result: VACV mCherry inh)
CC(C)CCNC(=O)c1ccc(Cn2c(SCC(=O)NC(C)C)nc3ccccc3c2=O)cc1	Lassa entry inh inconclusive (no result: MARV entry inh)
O=C(NCCc1ccccc1)c1ccc2c(c1)OCO2	MARV entry inh 1.3µM, Lassa entry inh 1.1µM, FMDV inh 7.9µM
NC(=S)N=Nc1c(O)[nH]c2c(Cl)cc(Cl)cc12	VACV mCherry inh inconclusive, MARV entry inh inconclusive, VACV Venus inh inconclusive, Lassa entry inh inconclusive (no result: Sm TGR block)
O=C1N[C@@H](Cc2ccccc2)COC(=O)[C@@H](Cc2ccc(F)cc2)CC/C=C/C[C@@H]1CC(=O)N(CCO)Cc1ccccc1	VACV mCherry inh 10µM, VACV Venus inh inconclusive (no result: MARV entry inh, Sm TGR block, Lassa entry inh)
COc1ccc(/C=C(/NC(=O)c2ccco2)C(=O)NCc2ccco2)cc1	none (no result: MARV entry inh, Sm TGR block, Lassa entry inh)
COc1ccc(NC2CCN(C3CC(=O)N(c4ccc(F)c(Cl)c4)C3=O)CC2)cc1 (centres undefined)	Sm TGR block 11.2µM (no result: VACV mCherry inh)
COc1ccccc1NC(=O)c1cccc(S(=O)(=O)N2CCN(Cc3ccccc3)CC2)c1	Lassa entry inh inconclusive
CN(C)c1ccc(C(=O)c2ccc(N(C)C)c3ccccc23)cc1	MARV entry inh inconclusive, VACV Venus inh inconclusive, Lassa entry inh 0.251µM (no result: VACV mCherry inh)
O=C(O)c1cccc(N2C(=O)C=CC2=O)c1	none (no result: MARV entry inh, Sm TGR block, Lassa entry inh)
CN(CC(=O)Nc1ccc(S(=O)(=O)N2CCCC2)cc1)Cc1c(F)cccc1Cl	MARV entry inh 5µM, Lassa entry inh inconclusive, FMDV inh inconclusive
CC(=O)c1cccc(N(CC(=O)N2CCCC2)S(C)(=O)=O)c1	Sm TGR block 45µM
CCOC(=O)c1ccccc1OCc1cc(/C=N/n2cnnc2)ccc1OC	MARV entry inh 0.103µM, FMDV inh inconclusive (no result: VACV mCherry inh, VACV Venus inh)
O=C(CC1NCCNC1=O)Nc1ccccc1F (centres undefined)	none
COC(=O)c1ccc(CN(C)S(=O)(=O)c2ccc(C)cc2)o1	none (no result: FMDV inh)
Cc1occc1-c1nnc(SCC(=O)c2ccc3c(c2)OCCO3)n1CC1CCCO1 (centres undefined)	Sm TGR block 50.1µM (no result: VACV mCherry inh, MARV entry inh, VACV Venus inh, Lassa entry inh)
